Consider 13 compounds from PubChem BioAssay (Tox21).

SMILES strings stand for the structures. Records with an inconclusive call do not appear. Values without a mark were called inactive. The call rests on the fitted dose curve.
On the % scale 0 is the no-effect control and ±100 the full control effect.

Sequence of Beta-2 adrenergic receptor (Homo sapiens) (P07550 whole entry, looked up): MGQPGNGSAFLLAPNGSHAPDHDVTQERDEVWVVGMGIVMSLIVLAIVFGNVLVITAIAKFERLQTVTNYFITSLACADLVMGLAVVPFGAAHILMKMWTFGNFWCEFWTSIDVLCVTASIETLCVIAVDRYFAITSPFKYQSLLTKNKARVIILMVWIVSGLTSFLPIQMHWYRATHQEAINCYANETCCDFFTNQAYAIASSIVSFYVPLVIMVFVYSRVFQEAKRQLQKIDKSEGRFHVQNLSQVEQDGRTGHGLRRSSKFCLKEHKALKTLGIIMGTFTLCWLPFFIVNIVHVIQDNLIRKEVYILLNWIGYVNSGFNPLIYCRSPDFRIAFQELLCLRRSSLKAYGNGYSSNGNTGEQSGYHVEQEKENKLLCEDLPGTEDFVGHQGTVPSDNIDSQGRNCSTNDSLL

This assay addresses Beta-2 adrenergic receptor (Homo sapiens) (UniProt P07550). Nature of the assay: Adrenergic beta2 receptor (ADRB2) small molecule agonists, cell-based qHTS assay (AID 1963593).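 Further: CHO cells stably overexpressing human ADRB2.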 To be noted: CHO-ADRB2 cells, cAMP HTRF, 30 min; series mostly up to 42.5 µM; activation: at the top concentration. The method, boiled down:
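CHO cells stably over-expressing ADRB2 were plated overnight at 37C, then dosed with compounds plus a stimulation mix containing 100uM IBMX and 25uM Ro-20-1724 for 0.5hr at room temperature. cAMP was measured by HTRF competition, 1hr.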
Consider `O=C(Nc1ccc2c(O)c(N=Nc3ccc(N=Nc4ccc(S(=O)(=O)O)cc4)cc3)c(S(=O)(=O)O)cc2c1)c1ccccc1`, for which the “activation” value was 4.18% [at 92.4 µM].
As for `CC(C)(C)C(=O)/C=C/c1ccc(Cl)cc1`, the figure is -4.27% [at 92.4 µM]; as for `OCC(O)[C@@H](O)[C@H](O)[C@H](O)CO[C@H]1O[C@H](CO)[C@@H](O)[C@H](O)[C@H]1O` (stereo partly drawn), -2.56% [at 92.4 µM]; as for `Cc1ccsc1C(=CCCN1CCC[C@@H](C(=O)O)C1)c1sccc1C`, 19.6%.
`CCCCCCCCCCC(=O)O`: the “activation” value is 7.52% [at 92.4 µM].
As for `CCOc1nc2cccc(C(=O)O)c2n1Cc1ccc(-c2ccccc2-c2nn[nH]n2)cc1`, the figure is 5.69%; as for `CO[Si](C)(OC)c1ccccc1`, 0.258% [at 92.4 µM]; as for `Cc1ccc(N(CC2=NCCN2)c2cccc(O)c2)cc1`, -1.39%.
Then `COc1cccc(O)c1`, with 11% [at 92.4 µM]; and `CC[C@H]1OC(=O)[C@H](C)[C@@H](O[C@H]2C[C@@](C)(OC)[C@@H](O)[C@H](C)O2)[C@H](C)[C@@H](O[C@@H]2O[C@H](C)C[C@H](N(C)C)[C@H]2O)[C@](C)(OC)C[C@@H](C)C(=O)[C@H](C)[C@@H](O)[C@]1(C)O`, with 3.74% [at 92.4 µM].
For `Cc1c(C)c2c(c(C)c1O)CC[C@@](C)(CCC[C@H](C)CCC[C@H](C)CCCC(C)C)O2`, the “activation” value is -12.9% [at 92.4 µM].
As for `CN(C)c1ccc(C(c2ccccc2)c2ccc(N(C)C)cc2)cc1`, the figure is -12.2% [at 92.4 µM].
For `CCCCOC(=O)C(C)Oc1ccc(Oc2ccc(C(F)(F)F)cn2)cc1` (stereo not drawn), the “activation” value was -0.755% [at 92.4 µM].
